Most compounds without a hit are left out; they make up all but 3.7% or so of the library.
A549 viability = counter-screen for Nrf2 inhibitors: cytotoxicity in A549 cells. A549 ARE-Fluc cells, CellTiter-Fluor viability, 18-24 h. Potency, µM (highest dose often 46 µM), without a hit: top-dose activity change, negative = cytotoxicity, actives largely listed as inhibitors. 0.16% of 390,000 active; also: % is scaled to controls: 0 for no effect and ±100 for the full control effect
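A549 ARE-Fluc cells in 5% FBS OPTI-MEM, 5000 cells/well, rested 2 h then exposed to compounds in concentration-response for 18-24 h at 37 °C. Viability by CellTiter-Fluor fluorescence (Ex 405/Em 525) after 30 min; luciferase luminescence (BugLite, 15 min, RT) read afterwards.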
ELG1 repair inh = ELG1-dependent DNA repair inhibition; HEK293T ELG1-luciferase reporter, luminescence, 16 h; DNA damage induced by 5-fluorouridine; Potency, µM (top dose mostly 46.1 µM), for inactives: top-dose activity change, negative = inhibition, hits mostly inhibitors; AID 504467; 2.3% of 330,000 active; also: % is scaled to controls: 0 for no effect and ±100 for the full control effect; nearly all actives have a fitted effect of over 55% in size
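HEK293T cells expressing luciferase-tagged ELG1 (2,000/well) received 5-Fluorouridine plus compound or DMSO for 16 hr at 37 °C. Luciferase was read by ONE-Glo luminescence after 30 min at room temperature.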
Nrf2 activator = activators of Nrf2 (ARE) signaling | AREc32 ARE-luciferase reporter (MCF7-derived line), luminescence, 24 h | Potency, µM (doses to about 46.1 µM), without a hit: at the highest dose activation, usual class: activators | 0.31% of 410,000 active | AID 624171; also: % of control where 0% means no effect; nearly all actives have a fitted effect of over 65% in size
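Luminescent ARE reporter assay in AREc32_Fluc cells: overnight plating at 37 deg C, 24 hr compound incubation, Steady-Glo added, 30 min RT before reading.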
Nrf2 block = blocks Nrf2 signaling; A549 ARE-Fluc reporter, luciferase luminescence, 18-24 h; Potency, µM (top dose mostly 46 µM), for the others: top-dose activity change, negative = inhibition, hits mostly inhibitors; 2.1% of 360,000 active; also: % is scaled to controls: 0 for no effect and ±100 for the full control effect; nearly all actives have a fitted effect of over 60% in size
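A549 ARE_Fluc cells, 5000/well, 5% FBS OPTI-MEM; compounds in dose-response, 18-24 h at 37 °C/5% CO2; CellTiter-Fluor viability read (Ex 405/Em 525), then BugLite luciferase luminescence = Nrf2 activity.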
Numbers without * were called inactive; ? = inconclusive; . = no result shown; [ ] = dose if it differs, or a comment. Calls follow the shape of the dose curve; as a rule, active = well fitted curve in the direction sought with a large enough effect; inconclusive = small, poorly fitted or top-dose-only effect, or another doubt; inactive = no such curve, though single readings can be large; an effect the other way counts as inactive or inconclusive. Potency is read from the fitted curve at half-maximal effect.

SMILES	A549 viability	ELG1 repair inh	Nrf2 activator	Nrf2 block
CCc1cccc(C)c1NS(=O)(=O)c1ccc2c(c1)NC(=O)C(C)C(=O)N2 (configuration not stated)	19%	.	0%	.
Cc1cc(C)cc(Cn2c3ccc(NC(=O)NCc4ccccc4)cc3c(=O)n2C)c1	.	.	1%[9.22 µM]	.
COc1ccccc1NS(=O)(=O)c1cccc(C(=O)N2CCCCCCC2)c1	-8%	-2%	0%	-1%
Cc1nn2c(-c3cccc(NC(=O)c4ccccc4)c3)nnc2c2ccccc12	-1%	.	2%	-12%
C/C(Cl)=C\Cn1c(Nc2ccc(C)cc2)nc2c1c(=O)n(C)c(=O)n2C	11%	5.2µM*	5%	3%
CC1C/C(=C/c2ccco2)C(=O)/C(=C/c2ccco2)C1 (configuration not stated)	.	-19%	.	.
N#Cc1c(NC(=O)c2cc(-n3cnnc3)ccc2Cl)sc2c1CCCC2	-18%	-24%	11%	23µM*
CCOC(=O)c1sc(NC(=O)CSc2nccc(C)n2)c(C#N)c1C	-1%	6%	-1%	-6%
Fc1ccc(-c2cc3nc(-c4ccccc4)cc(N4CCN(CCN5CCOCC5)CC4)n3n2)cc1	-28%	?	0%	?
CCOC(=O)Cc1csc(NC(=O)Nc2ccc(OC(F)(F)F)cc2)n1	-6%	2.1µM*	2%	-14%
Cc1cc(Br)c(S(=O)(=O)NCc2ccncc2)cc1C	-19%	?	0%	3.7µM*
Cc1cccc2cc(-c3ccccc3)c(-c3ccccc3)c[n+]12	-10%	-25%	0%	23µM*
COc1ccccc1CNC(=O)c1ccc(-c2nc(CS(=O)(=O)c3ccc(C)cc3)c(C)o2)cc1	-1%	.	2%	-9%
C/C(=N\Nc1cc(C)nc(-c2ccccc2)n1)c1cccc([N+](=O)[O-])c1	7%	15µM*	0%	?
Cc1ccc(C(=O)Nc2cccc(C(F)(F)F)c2)cc1Nc1ccccn1	?	-29%	2%	21µM*
CC(CCc1ccccc1)NC(=O)CNC(=S)N(Cc1cccs1)C1CCCC1 (configuration not stated)	?	?	4%	15µM*
O=C(Nc1ccc(CN2CCOCC2)cc1)c1ccc(-c2ccc(Br)cc2)o1	-10%	18µM*	-1%	?
O=C(/C=C/c1ccccc1Cl)Nc1ccc(-c2nnc3n2CCCCC3)cc1	-5%	18µM*	0%	13%
COc1ncnc2c1ncn2CCCNCc1ccccc1	.	.	0%	.
O=C(CCCN1C(=O)NC2(CCCC2)C1=O)Nc1ccc(Cl)c(S(=O)(=O)N2CCOCC2)c1	-9%	1%	0%	-20%
COc1ccc(NS(=O)(=O)c2ccc(N3CCCC3)c(NC(=S)Nc3ccc(SC(F)F)cc3)c2)cc1	-18%	23µM*	0%	-18%
CSc1nc(N2CCCC2)c2c(c1C#N)CC(C)(C)OC2	-2%	?	-1%	-13%
CC(=O)c1ccc(Oc2ncnc3sccc23)cc1	1%	?	7%	?
O=C(Cn1nc(N2CCN(c3ccccc3)CC2)ccc1=O)Nc1ccc(F)cc1F	-3%	.	3%	1%
COc1ccc(N(C)C(=O)c2cc3c(s2)-c2c(C)cccc2OC3)c(OC)c1	15%	23µM*	4%	21µM*
SMILES	A549 viability	ELG1 repair inh	Nrf2 activator	Nrf2 block
COc1cccc(NC(=O)CSc2ccc3nnc(-c4ccccn4)n3n2)c1	-2%	0%	0%	8%
c1ccc(Oc2ncnc3oc(-c4ccccc4)cc23)cc1	-2%	11%	2%	.
CCc1c(C)nc2cc(-c3ccc(OC)c(OC)c3)nn2c1NCC1CC1	?	15µM*	4%	?
CCn1c(C(=O)N2CCC(C(=O)NCCCSC3CCCCC3)CC2)cc2sccc21	6%	21µM*	-1%	-20%
COC(=O)c1ccc(COC(=O)C(NC(=O)Cc2ccccc2)C(C)C)cc1 (configuration not stated)	10%	-2%	0%	3%
Cc1ccc(-c2nc(-c3ccccn3)no2)cc1	-1%	?	-2%	2.1µM*
C=C1SC(Nc2c(C)cccc2C)=NC12CCCCC2	?	-1%	0%	?
O=C(OCN1C(=O)c2ccccc2C1=O)c1cccc(S(=O)(=O)N2CCOCC2)c1	-2%	10%	0%	14%
COc1ccc2nc3cc(Cl)ccc3c(C#N)c2c1	2%	7%	11%	?
COc1ccc(CN(C)C(=O)C23CC4CC(CC(Cl)(C4)C2)C3)c(OC)c1OC	4%	26µM*	-1%	-5%
CCOc1ncccc1C(=O)Nc1ccc(C)c(S(=O)(=O)N2CCCCCC2)c1	-16%	21µM*	3%	-25%
Cc1cc(C)n(-c2nnc(SCC(=O)NC3CCCC3)c3ccccc23)n1	-6%	16µM*	0%	?
CC1(C)OC2CC3C4CC(F)C5=CC(=O)C=CC5(C)C4(F)C(O)CC3(C)C2(C(=O)CO)O1 (configuration not stated)	-11%	?	1%	?
CCC(NC(=O)Nc1nnc(C(F)(F)F)s1)(C(F)(F)F)C(F)(F)F	7.3µM*	23µM*	0%	3.7µM*
Cc1ccc(-n2nc3c(=O)n(C(C)C(=O)NCc4ccccc4Cl)nc(C)c3c2C)cc1 (configuration not stated)	-16%	-27%	0%	15µM*
O=C(NCc1ccco1)/C(=C\C=C\c1ccccc1)NC(=O)c1ccccc1Br	0%	23µM*	3%	6%
Cc1ccc(-c2nnc(Nc3ccccc3)c3ccccc23)cc1S(=O)(=O)NCC1CCCO1 (configuration not stated)	-3%	21µM*	0%	?
CCOC(=O)C1=C(C)NC(C)=C(C(=O)OCC)C1c1cccc([N+](=O)[O-])c1	.	.	3%	.
Nc1ccc2nc(-c3ccccc3)cnc2c1	11%	.	8%	?
Cc1ccc(C(=O)c2oc3ccccc3c2NC(=O)C(C)Oc2ccccc2Cl)cc1 (configuration not stated)	0%	.	0%	-10%
CCOC(=O)C1=C(C(=O)OCC)N(CC2CCCCC2)CCC1=O	-6%	.	-1%	-10%
N#C/C(=N\Nc1ccc([N+](=O)[O-])cc1)C(N)=S	18µM*	?	2%	?

Screens: PubChem, National Center for Advancing Translational Sciences (NCATS)
